In the library only some 4.3% were active in any assay of this set; here they are far more common.
ADAM17 inh: ADAM17 inhibitors, primary screen, biochemical, QFRET | Disintegrin and metalloproteinase domain-containing protein 17 (Homo sapiens), P78536 | recombinant ADAM17, EDANS/DABCYL FRET peptide cleavage | inhibition, % at 6.95 µM | actives 0.83% (n = 370,000) | AID 720648, 2013;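 active = inhibition above the mean of compounds lying between control limits plus 3 SD, set per campaign, cut at about 8.5% in these data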
ADAM10 inh: human ADAM10 inhibitors, primary screen, biochemical, QFRET, HTS | actives 0.62% (n = 370,000) | inhibition, % at 7 µM | recombinant ADAM10, EDANS/DABCYL FRET peptide cleavage, 3 h | AID 720582, 2013 | Disintegrin and metalloproteinase domain-containing protein 10 (Homo sapiens), O14672;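 active = inhibition above a per-campaign cutoff equal to the mean of compounds falling between control-based bounds plus 3 SD, cut at about 20% in these data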
HGIII-sPLA2 inh: human group III sPLA2 inhibitors, primary screen, biochemical, QFRET, BODIPY PC-A2 liposome substrate; QFRET BODIPY PC-A2 liposome hydrolysis, fluorescence; inhibition, % at 12.2 µM; actives 0.56% (n = 370,000); AID 743126, 2013;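 active = inhibition above mean plus 3 SD of compounds lying within the high and low control bounds, cut at about 19% in these data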
GRIN3A LBD mod: binders of NR3A ligand-binding domain, primary screen, biophysical, differential scanning fluorimetry, uHTS; AID 1259313, 2017; NR3A LBD differential scanning fluorimetry, Tm shift; 0% = protein alone, 100% = glycine-bound protein; Tm shift relative to glycine control, % at 25 µM; actives 2.5% (n = 340,000); Glutamate receptor ionotropic, NMDA 3A (GRIN3A) ligand-binding domain;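 active = melting temperature shift of at least 10% of the positive control shift, at one fixed dose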
FAS-TE inh: FAS thioesterase domain inhibitors, primary screen, biochemical, fluorescence intensity, uHTS | Fatty acid synthase (Homo sapiens), P49327 | recombinant FAS-TE, OMFH fluorogenic substrate, fluorescence endpoint | inhibition, % at 15 µM | actives 0.67% (n = 360,000) | AID 602261, 2012;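 active = compounds whose normalised, plate-corrected inhibition of enzyme fluorescence in the single-dose primary screen is 50% or more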
Of the large screens only hits and unclear results are named; the others gave an inactive call.

Cc1ccccc1NC(=S)NC(NC(=O)COc1ccccc1)C(Cl)(Cl)Cl (configuration not stated)	none
O=C(Nc1ccccc1)c1ccccc1NS(=O)(=O)c1ccc(Cl)s1	GRIN3A LBD mod 21.7
C=CCNC(=S)N(C)[C@H]1C[C@H]2c3cc(-c4ccccc4C)ccc3CCN2C[C@H]1[C@H](C)O	none (no result: GRIN3A LBD mod, FAS-TE inh)
C/C(C=NNC(=O)CSc1nnc(-c2ccc(Cl)cc2)n1-c1ccccc1)=C\c1ccccc1	none (no result: GRIN3A LBD mod, FAS-TE inh)
COCCNC(=S)N/N=C(\C)c1cccc(C(F)(F)F)c1	GRIN3A LBD mod 52
O=C(CSc1nc(-c2ccco2)cc(C(F)(F)F)n1)Nc1ccc2c(c1)OCO2	none
CC(C)c1nc2sc3c(=S)nc[nH]c3c2c2c1CCC2	GRIN3A LBD mod 38
Cc1cc(C)nc(SCc2ccc(C(=O)N/N=C/c3ccc(C(=O)O)cc3)cc2)n1	none
CCOC(=O)[C@]12CCCC=C1N(CCCOC)C(=O)[C@@H]2CC(=O)NCC12CC3CC(CC(C3)C1)C2	none (no result: GRIN3A LBD mod, FAS-TE inh)
CCCc1nc2sc3ccccc3c(=O)c2c(=O)n1Cc1ccc(OC)cc1	GRIN3A LBD mod 15
O=C1c2ccccc2C(=O)c2c(NCc3cccnc3)cccc21	none
Cc1cnc(NC(=O)c2cc(S(=O)(=O)N(C)C)ccc2N2CCCC2)s1	none
COc1cccc(C2C3=C(N=c4s/c(=C\c5cccc(O)c5)c(=O)n42)c2ccccc2CC3)c1OC (configuration not stated)	GRIN3A LBD mod 31
NNc1nc(-c2ccccc2)nc2sc3c(c12)CCCC3	none
O=C(CSc1ccccc1)Nc1ccc(C(=O)Nc2ccc(O)cc2)cc1	GRIN3A LBD mod 25
COc1ccc(Cl)cc1NC(=O)CSc1nnc(C)c(=O)n1N	GRIN3A LBD mod 12.6
Cc1c2n(c3ccccc13)CC/C2=N\O	none
Cc1cccc(N2CCN(C(=O)c3cc(S(=O)(=O)N(C)C)ccc3Cl)CC2)c1C	none (no result: GRIN3A LBD mod, FAS-TE inh)
COc1ccc2c(c1)[C@H]1[C@H](CO2)[C@H](c2ccccc2)[C@]2(C)C(=O)N(Cc3ccc(C)cc3)CC(=O)N12	FAS-TE inh 63.3 (no result: ADAM17 inh, ADAM10 inh, HGIII-sPLA2 inh)
O=C(Nc1ccc(Br)cc1F)c1ccc2c(c1)N(Cc1ccccc1)C(=O)CS2=O (configuration not stated)	GRIN3A LBD mod 14
CN(C)c1oc(-c2ccc(OCc3ccc(Cl)cc3)cc2)nc1C#N	GRIN3A LBD mod 29
O=C(CCn1nnc(-c2cccs2)n1)NCc1cccs1	none (no result: GRIN3A LBD mod, FAS-TE inh)
Cn1ncc(Br)c1C(=O)Nc1ccc(Cl)cn1	GRIN3A LBD mod 13
CSCCCNC(=O)C1CCN(S(=O)(=O)c2ccc3[nH]c(=O)oc3c2)CC1	none (no result: GRIN3A LBD mod, FAS-TE inh)
C=CC[C@@H](CC(=O)N(CCO)Cc1ccccc1)C(=O)N[C@@H](COC(=O)[C@@H](CC=C)Cc1ccc(F)cc1)Cc1ccccc1	ADAM17 inh 12.8, ADAM10 inh 23.1
O=C(COC(=O)/C=C/c1cccs1)Nc1ccc(F)cc1	GRIN3A LBD mod 16.1
Cc1cc(C)cc(N(CC(=O)N2CCc3ccccc32)S(=O)(=O)c2c(C)noc2C)c1	none
CCOC(=O)c1sc(NC(=O)CSc2ncccn2)nc1C	none
O=C(/C=C/c1ccc(Cl)c([N+](=O)[O-])c1)Nc1ccc(NC(=O)c2ccco2)cc1	GRIN3A LBD mod 32.8
O=S(=O)(Nc1cc(Cl)ccc1-n1cncn1)c1cc(Br)ccc1Br	GRIN3A LBD mod 22.5
NC(=O)CC[C@H](NC(=O)c1ccc(F)cc1)C(=O)OCC(=O)Nc1c(F)c(F)c(F)c(F)c1F	GRIN3A LBD mod 11.5
Cc1ccc(S(=O)(=O)Nc2nc(-c3ccccc3)cs2)cc1	none
CCOc1ccc2nc(NC(=O)CSC3=NCCS3)sc2c1	GRIN3A LBD mod 18.4
CC(C)=CCc1cc([C@@H]2CC(=O)c3ccc(O)c(CC=C(C)C)c3O2)ccc1O	GRIN3A LBD mod 11
Cc1ccc(NC(=O)Nc2ccc(F)c(Cl)c2)cc1	GRIN3A LBD mod 32
COc1ccc(NC(=O)Nc2ccc(F)c(Cl)c2)cc1	GRIN3A LBD mod 31
COc1ccc2nc(NC(=O)C3COc4ccccc4O3)sc2c1 (configuration not stated)	none
Oc1ccccc1C=Nn1c(-c2ccccc2F)n[nH]c1=S	none (no result: GRIN3A LBD mod, FAS-TE inh)
CN1C(=O)c2cc(NC(=O)C3CC3)ccc2OC[C@H]2O[C@@H](CC(=O)NC3CCC3)CC[C@@H]21	none (no result: GRIN3A LBD mod, FAS-TE inh)
